Inconclusive results are not listed. Where a call stands in place of a potency, no number is given. Active and inactive are the calls of the source. The call rests on the fitted dose curve; in most records, active means well fitted inhibition curve with a large enough effect; inconclusive means small, poorly fitted or top-dose-only effect; inactive means no such curve, though single readings can be large or run the other way.
Potency means the concentration at half of the fitted maximal effect.

This experiment can be described thus: Primary fluorescence-based thiol-reactive (MSTI) qHTS assay for identification of artifact compounds. (AID 1845221). Further: nearly all actives have a fitted effect of over 65% in size.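 On activity change, negative = thiol reactive: thiol-reactive compounds lower the probe fluorescence signal.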 The following applies: MSTI thiol-reactivity probe, 1 h; series mostly up to 53.8 µM. The text has this: PI: Alexander Tropsha Ph.D.
UNC Eshelman School of Pharmacy
University of North Carolina, Chapel Hill, North Carolina
Hits from high-throughput screening (HTS) of chemical libraries are often false positives due to their interference with the assay detection technology. In response to this problem, we generated the largest publicly available library of chemical liabilities and developed a free webtool to predict HTS artifacts, both of which are described herein. More specifically, we generated, curated, and integrated HTS datasets for thiol reactivity, redox activity, and luciferase (firefly and nano) activity. Using these curated datasets, we developed and validated several Quantitative Structure-Interference Relationship (QSIR) models to predict nuisance behavior. […] These models were employed for virtual profiling of the National Center for Advancing Translational Science's (NCATS) in-house library, and 256 compounds for each assay were selected for the experimental validation of nuisance behavior. The BA for these external predictions ranged from 58 to 78% for compounds within the applicability domains of the models. […] The models developed in this study, along with aggregation models previously developed by our group (SCAM Detective) were implemented in "Liability Predictor," an online tool which may be used as part of chemical library design or for triaging HTS hits. Both the models and the curated datasets are publicly available at https://liability.mml.unc.edu/.
SEQUENCE No. (e.g., 1, 2, 3, etc.); […] (e.g., Cells, Incubation, Reagent, etc.); VALUE; DESCRIPTION.
1; Reagent; 4 uL; […].
2; Compounds and control; 16 nL; Kalypsis pin tool (Wako USA) equipped with a 1536-well pin head.
4; Detection; Fluorescence, ViewLux microplate reader, 525 nm excitation, 598 nm emission.
NOTES (numbers refer to Sequence numbers above)
1. Assays determining (E)-2-(4-mercaptostyryl)-1,3,3-trimethyl-3H-indol-1-ium (MSTI) reactivity were performed as previously described in the literature with modifications for the quick identification of compounds reacting with thiol. In brief, 4 uL of MSTI or positive control Acetyl-MSTI (final concentrations of 4 uM and 4 uM, respectively) in assay buffer (2% DMSO in 1X PBS pH 7.4) was dispensed into all wells of a 1536-well assay plate (solid-bottom black plate; Greiner Bio One, Monroe, NC).
2. A Wako Pin-tool (Wako Automation, Richmond, VA) was used to transfer 16 nL of compounds (consisting of 7-plates in qHTS format, final concentration range 18.3 nM to 114 uM) or control MLS001163887 (final concentration range 1.22 nM to 40 uM).
3. Plates were centrifuged (121xg, 15 seconds) and incubated for 1 hour at room temperature protected from light.
4. Samples were read for fluorescence (Ex/Em = 525(20)/598(25) nm) on a ViewLux CCD imager (PerkinElmer). Data were normalized to Acetyl-MSTI (0% activity) and MSTI (100% activity) and the resulting percent inhibition data were fitted to a 4-parameter Hill equation using NCATS in-house software.
As to `C/C(=C\CCC1(C)C2CC3C(C2)C31C)C(=O)O` (stereo not given), the Potency entry was “inactive”. Take `CC(/C=C/C=C(\C)C(=O)O[C@@H]1O[C@H](CO[C@@H]2O[C@H](CO)[C@@H](O)[C@H](O)[C@H]2O)[C@@H](O)[C@H](O)[C@H]1O)=C\C=C\C=C(C)\C=C\C=C(/C)C(=O)O[C@@H]1C[C@](O)(C(=O)O)C[C@@H](O)[C@H]1OC(=O)/C=C/c1ccc(O)c(O)c1`: the Potency was 0.45 µM (active). As for `C=C(C(=O)O)[C@@H]1CC[C@@]2(C)CC[C@@H](O)C(=C)C2C1` (stereo not given in full), the Potency is 23.8 µM (active). In the case of `C=CCC/C=C/C#CCCCCCCCC[C@H]1C(=O)O[C@H](C)[C@@H]1O`, the Potency entry was “inactive”.

As for `C=C(C)[C@@H]1CC[C@]2(C(=O)O)CC[C@]3(C)C(CCC4[C@]5(C)C(CC[C@]43C)C(C)(C)[C@@H](O)[C@@H]5C(=O)O)C12` (stereo not given in full), the Potency result was “inactive”. With `CC1=C(CC/C(C)=C/C(=O)O)[C@@]2(C)CCCC(C)(C)C2CC1=O` (stereo not given in full), the Potency result is “inactive”. Same read-out and setting: then `C=C(C)[C@@H]1CC[C@]2(C)CC[C@]3(C)C(CCC4[C@@]5(C)CC[C@H](O)C(C)(C)C5CC[C@]43C)C12` (stereo not given in full), with “inactive”; and `C=CC(C)(O)C1CC2C3(C)CCCC(C)(C)C3C(O)C(O)C2(C)O1` (stereo not given), with “inactive”. Turning to `O=C(O)/C=C/c1ccc(O[C@@H]2O[C@H](CO)[C@@H](O)[C@H](O)[C@H]2O)cc1`, the Potency entry was “inactive”.

In the case of `C/C=C(/C)C(=O)OC1C(OC(C)=O)C23C(O)OC4(CCC5C6(C)CCC(OC7OC(C(=O)O)C(O)C(OC8OC(CO)C(O)C(O)C8OC8OC(C)C(O)C(O)C8OC8OCC(O)C(O)C8O)C7OC7OC(CO)C(O)C(O)C7O)C(C)(C)C6CCC5(C)C4(C)CC2OC(C)=O)C3CC1(C)C` (stereo not given), the activity change, negative = thiol reactive is 196% [at 11.5 µM] (inactive). With `CC(C)CC(c1c(O)c(C=O)c(O)c(C=O)c1O)C1CCC(C)(O)C2CC(C(C)(C)O)CCC12C` (stereo not given), the Potency is 4.12 µM (active). On to `CN1CCc2cc(Cl)c(O)cc2[C@@H](c2cccc3c2OCC3)C1`, for which the Potency entry is “inactive”. As to `C=C1CC[C@H]2[C@@](C)(CCC(OC3OC(CO)C(O)C(O)C3O)[C@@]2(C)CO)C1C(=O)CC1=CCOC1=O` (stereo not given in full), the Potency is 3.27 µM (active).

For the compound `CCC1OC(=O)C(C)CC(C)C(=O)/C(C)=C/C(C)C(=O)/C=C/C1(C)O` (stereo not given), the Potency entry was “inactive”. `OC[C@H]1O[C@@H](OCc2ccccc2)[C@H](O)[C@@H](O)[C@@H]1O`: the Potency is 5.32 µM (active). `C/C=C(\C)C(=O)OC[C@H]1O[C@H](O[C@H]2O[C@H](CO)[C@@H](O)[C@H](O)[C@H]2O[C@@H]2O[C@H](CO)[C@@H](O)[C@H](O)[C@H]2O)[C@H](O[C@@H]2O[C@H](CO)[C@@H](O)[C@H](O)[C@H]2O)[C@@H](O)[C@@H]1O`: the Potency entry is “inactive”. With `Cc1ccccc1-n1nc(-c2c(-c3ccc(F)cc3)nn3c2NC[C@@H](CO)C3)ccc1=O`, the Potency entry is “inactive”.

As to `COc1ccc([C@H]2OC[C@H]3[C@@H]2CO[C@@H]3c2ccc(O[C@@H]3O[C@H](CO)C(O)[C@H](O)[C@H]3O)c(OC)c2)cc1OC` (stereo not given in full), the Potency result is “inactive”.

Take `CC1(C)CC[C@]2(C(=O)O[C@@H]3O[C@H](CO[C@@H]4O[C@H](CO)[C@@H](O)[C@H](O)[C@H]4O)[C@@H](O)[C@H](O[C@@H]4O[C@H](CO)[C@@H](O)[C@H](O)[C@H]4O)[C@H]3O)CC[C@]3(C)C(=CCC4[C@@]5(C)CC[C@H](O[C@@H]6OC[C@@H](O)[C@H](O)[C@H]6O)[C@@](C)(C(=O)O)C5CC[C@]43C)[C@@H]2C1` (stereo not given in full): the activity change, negative = thiol reactive was 183% [at 11.5 µM] (inactive). On to `COc1cc(Cc2cnc(N)nc2N)c(C(C)C)cc1OC`, for which the Potency result was “inactive”. For the compound `OCC1OC(Oc2cc(O)cc(/C=C/c3ccc(OC4OC(CO)C(O)C(O)C4O)cc3O)c2)C(O)C(O)C1O` (stereo not given), the Potency entry is “inactive”. Still for that read-out and setting: for `CC(=O)NCC1CN(c2ccc(-c3ccc(CNCc4cn[nH]n4)cc3)c(F)c2)C(=O)O1` (stereo not given) the value was “inactive”. Same read-out and setting: for `CC(C)[C@](O)(c1ccc2cc(OC(F)F)c(OC(F)F)cc2c1)c1cn[nH]n1` the value was “inactive”.

On to `O=C(OCC1OC(Oc2ccc(O)cc2COC(=O)C2(O)C(O)CCC(=O)C2OC(=O)C2C=CCC2)C(OC(=O)C2C=CCC2)C(O)C1O)C1C=CCC1` (stereo not given), for which the Potency entry was “inactive”. Still for that read-out and setting: for `C=C1CCC2[C@](C)(CCC[C@]2(C)C(=O)O)[C@H]1CC/C(C)=C/C(=O)OC` (stereo not given in full) the value was “inactive”.

On to `C=C1C[C@H](O)[C@@H](O)[C@@]2(C)C1[C@@H](O)[C@H]1OC(=O)C3[C@@H](C)[C@@H](O)[C@H](O)C2[C@]31C` (stereo not given in full), for which the Potency entry was “inactive”.

For the compound `COC(=O)C1=C[C@@H](O)[C@@H](O)[C@H](O[C@@H]2O[C@H](CO)[C@@H](O)[C@H](O)[C@H]2OC(=O)/C=C/c2ccccc2)C1`, the Potency result was “inactive”.

Take `COc1cccc(OC)c1-c1nc(C(=O)N[C@@H](CC(C)C)C(=O)O)cn1-c1ccnc2cc(Cl)ccc12`: the Potency entry is “inactive”. The same measure, in the same setting: for `CC1(C)C=Cc2c(ccc3c2[N+]([O-])=C2C3(O)CC34NC(=O)C5(CCCN5C3=O)CC4C2(C)C)O1` (stereo not given) the value was 4.12 µM (active); for `COc1cc(Nc2ccc([N+](=O)[O-])cc2C(=O)O)cc2ccccc12`, 0.67 µM (active). `CC(C/C=C/C(C)(C)O)C1CCC(C)(O)C(O)C1` (stereo not given): the Potency result is “inactive”. The same measure, in the same setting: then `COc1ccccc1N1CCN(CCCCNC(=O)c2ccc(-c3cscn3)cc2)CC1`, with “inactive”; and `CC(O)C1NC(=O)C2CCCN2C1=O` (stereo not given), with “inactive”. For the compound `C=C1C(O)CC2C(C(=O)O)=COC(O[C@@H]3O[C@H](COC(=O)c4ccc(O)cc4)[C@@H](O)[C@H](O)[C@H]3O)C12` (stereo not given in full), the Potency was 5.19 µM (active).

Take `CCC(C)C(=O)O[C@H]1[C@@H](O[C@H]2O[C@H](CO)[C@@H](O)[C@H](O)[C@H]2O)O[C@H](CO)[C@@H](O)[C@@H]1O` (stereo not given in full): the Potency entry was “inactive”. Same read-out and setting: then `CCC(C)/C=C(C)/C=C/C1=CC2=C(Cl)C(=O)C(C)(OC(C)=O)C(=O)C2=CN1CCCCC(N)C(=O)O` (stereo not given), with 0.653 µM (active). Still for that read-out and setting: then `CC1(C)COC(=O)[C@@H]1O[C@@H]1O[C@H](CO)[C@@H](O)[C@H](O)[C@H]1O`, with “inactive”. For `O=C(/C=C/c1ccccc1)OC[C@H]1O[C@@H](OC(=O)c2cc(O)c(O)c(O)c2)[C@H](O)[C@@H](O)[C@@H]1O`, the Potency was 0.327 µM (active). The same measure, in the same setting: then `COc1cnc(-c2ccc(Cn3c(CC(C)(C)C(=O)O)c(SC(C)(C)C)c4cc(OC[C@@H]5Cc6ccccc6N5C(C)=O)ccc43)cc2)nc1`, with “inactive”; and `Cc1ncc([N+](=O)[O-])n1C[C@H](O)CN1CCOCC1`, with “inactive”.

The record behind these values is PubChem BioAssay (NCATS).
